Data on 47 compounds can be found in ChEMBL document CHEMBL3988442, “University of Dundee, Small-Polar-MMV Screening Library” (2021).

The whole screen tested about 66,000 compounds, of which about 960 (1.5%) showed an effect of 50% or more. The sample as a whole holds a higher share of strong results than the screen did.

This test has as its system Trypanosoma brucei. Briefly: Trypanosoma brucei 72 hour study. The test is classed as functional, organism-based. Set-up: scale not given: in the data most compounds retested in dose-response had high values.

On to `Cc1noc(Cl)c1CCC(=O)N1CCN(c2ccccc2)CC1`, for which, under “30.3 µM, […]”, the “Percent Effect” value is given as 16.11%.
`Cc1noc(Cl)c1CCC(=O)N1CCN(c2ncccn2)CC1`: the “Percent Effect” value (30 µM, 30.03 µM) is recorded as -22.8%.
With `CN(CCC(O)c1ccccc1)Cc1nc(-c2ccccc2)no1` (stereo not drawn), the “Percent Effect” value by setting is: (30.3 µM, […]) -13.82%; (10 mM, 10 mM as filed; unlikely as a test dose) -49.39%.
In the case of `CC(C)CN1CCC2(C1)CN(S(=O)(=O)c1cn(C)cn1)C2.O=C(O)C(F)(F)F.O=C(O)C(F)(F)F`, for the setting “30.3 µM, […]”, the “Percent Effect” value was -13.21%.
`NCCn1nc(C2CCN(Cc3ccccc3Cl)C2)c2nccnc21` (stereo not drawn): the “Percent Effect” value (30.3 µM, […]) is 22.22%.
The same measure, in the same setting: for `COc1ccccc1CN1CCC(c2nn(CCN)c3nccnc23)C1` (stereo not drawn) the value was 99.59%; for `Cc1ccccc1CN1CCC(c2nn(CCN)c3nccnc23)C1` (stereo not drawn), 24.84%.
In the case of `COCC(=O)N1C[C@@H]2CCCO[C@@H]2[C@H](N(C)Cc2ccco2)C1.O=C(O)C(F)(F)F`, under “30 µM, 30.03 µM”, the “Percent Effect” value is -11.7%.
`O=C(O)C(F)(F)F.O=C1N(Cc2cccc(F)c2)CCC12CCN(c1ccccn1)CC2`: the “Percent Effect” value (30.3 µM, […]) is -2.034%.
On the same count and under the same terms, for `CNCC[C@H]1CC(C)(C)Oc2ccc(OCC3CC3)cc21` the value was 86.36%; for `CNCC[C@H]1CC(C)(C)Oc2ccc(OC)cc21`, -16.4%.
The same measure, in the same setting: for `COc1ccc2c(c1)[C@@H](CCNC(C)=O)CC(C)(C)O2` the value was -14.03%.
With `Cc1nc(N(C)C)nc(N2CCC3(CC2)CNC(=O)O3)c1C`, the “Percent Effect” value (30 µM, 30.03 µM) is on record as -29.71%.
The same measure, in the same setting: for `CN(C)c1nc2c(c(N3CCC4(CC3)CNC(=O)C4)n1)CCCC2` the value was 23.78%; for `CN(C)c1nc2c(c(N3CCCC4(CC3)CNC(=O)O4)n1)CCCC2` (stereo not drawn), 52.4%.
For `CN(C)S(=O)(=O)N1C[C@@H](OCc2cccnc2)[C@H]2OCCC[C@H]21.O=C(O)C(F)(F)F`, under “30 µM, 30.03 µM”, the “Percent Effect” value is on record as -11.52%.
For `CN(Cc1cccc(OC(F)F)c1)Cc1nc2c(cnn2C)c(=O)[nH]1`, under “30.3 µM, […]”, the “Percent Effect” value is reported as -25.39%.
As for `CN(CCS(=O)(=O)c1cc(Cl)ccc1Cl)CC(N)=O`, the “Percent Effect” value (30 µM, 30.03 µM) is listed as -15.71%.
On the same count and under the same terms, for `CN(CCS(=O)(=O)c1cc(Cl)ccc1Cl)CC(=O)Nc1cccc(F)c1` the value was -17.26%; for `CN(CCS(=O)(=O)c1cc(Cl)ccc1Cl)CC(=O)Nc1ccc(F)cc1`, 64.98%.
Regarding `CC(=O)NC[C@]1(O)CCN(C(=O)c2ccc3c(c2)OCO3)C[C@H]1O`, the “Percent Effect” value (30.3 µM, […]) is on record as -26.03%.
Still for that read-out and setting: for `c1cc2cc[nH]c2c(CC2CN(Cc3cscn3)C2)n1` the value was -15.51%.
With `Cc1cnc(N2CCOCC3(CCN(c4ccccn4)C3)C2)nc1.O=C(O)C(F)(F)F.O=C(O)C(F)(F)F` (stereo not drawn), where the note is “30 µM, 30.03 µM”, the “Percent Effect” value is on record as -35.16%.
As to `CC(=O)NCC(=O)N1CCC2(CC1)C(=O)N(CC1CC1)c1ccccc12`, the “Percent Effect” value (30.3 µM, […]) was -5.541%.
As for `CN(C)C1CCCN(C(=O)c2cccc(-c3ncc[nH]3)c2)CC1` (stereo not drawn), for the setting “30 µM, 30.03 µM”, the “Percent Effect” value is listed as -3.463%.
Still for that read-out and setting: for `CN(C)[C@H]1CCCCN(C(=O)c2cccc(N3CCS(=O)(=O)CC3)c2)C1` the value was 11.69%; for `CN(C)[C@H]1CCCCN(C(=O)c2cccc(-c3cccc(F)c3)c2)C1`, 59.87%.
On the same count and under the same terms, for `CCC(C)CNc1ccc2oc(COC)nc2c1` (stereo not drawn) the value was 94.42%; for `COCc1nc2cc(NCc3ccc(C)o3)ccc2o1`, 13.96%.
The same measure, in the same setting: for `COCc1nc2cc(NCc3ccncc3)ccc2o1` the value was 16.85%.
Turning to `Cc1cccc(C(=O)N2CCN(CCC(C)C)CC2)n1`, the “Percent Effect” value (30.3 µM, […]) is recorded as -20.29%.
For `CCCN1Cc2nc(N3CCCC3)ncc2C1=O`, the “Percent Effect” value (30 µM, 30.03 µM) is 35.2%.
The same measure, in the same setting: for `FC(F)c1nnc2ccc(N3CCC4(CCOC4)C3)nn12` (stereo not drawn) the value was -51.53%; for `Cc1nnc2ccc(N3CCC4(CCOC4)C3)nn12` (stereo not drawn), -17.43%.
The same measure, in the same setting: for `c1ccc(-c2nnc3ccc(N4CCC5(CCOC5)C4)nn23)cc1` (stereo not drawn) the value was 81.34%.
Regarding `c1cc(-c2n[nH]cc2-c2ccnc(N3CCCCCC3)n2)ccn1`, the “Percent Effect” value (30.3 µM, […]) is listed as 36.75%.
Consider `CC(=O)N1CCN(C(=O)c2sc(-c3ccccc3F)nc2C)CC1`, for which, for the setting “30 µM, 30.03 µM”, the “Percent Effect” value is -46.44%.
On the same count and under the same terms, for `CCOC(=O)N1CCN(C(=O)c2sc(-c3ccccc3F)nc2C)CC1` the value was 51.23%; for `Cc1nc(-c2ccccc2F)sc1C(=O)N1CCN(C)CC1`, 37.21%.
On to `CC(=O)N1CCO[C@H]2[C@H](OCCCn3cccn3)CC[C@@H]21.O=C(O)C(F)(F)F`, for which the “Percent Effect” value (30.3 µM, […]) was -5.128%.
Same read-out and setting: for `COc1cccc(CN(Cc2ccco2)Cc2cnc(C)n2C)c1.O=C(O)CC(O)(CC(=O)O)C(=O)O` the value was 15.04%; for `CN1C[C@@H](C(=O)N(C)C)[C@@]2(CCc3ccccc3C(=O)N2)C1.Cl`, -15.68%.
Regarding `CNc1nc(C)c(C(=O)N2CCCCC2CN2CCCCCC2)s1` (stereo not drawn), the “Percent Effect” value (30 µM, 30.03 µM) turned out to be 17.59%.
Take `O=C(O)C(F)(F)F.O=C(O)C(F)(F)F.O=C(c1n[nH]c2c1CN(C1CCOC1)CC2)N1CCOCC1` (stereo not drawn): where the note is “30.3 µM, […]”, the “Percent Effect” value is reported as 0.9809%.
The same measure, in the same setting: for `CN(C)CCN1C(=O)CCCC12CCCN(C(=O)c1ccncc1)C2.O=C(O)C(F)(F)F.O=C(O)C(F)(F)F` (stereo not drawn) the value was -7.261%; for `CN(C)CCN1C(=O)CCC12CCCN(C(=O)c1cccnc1)CC2.O=C(O)C(F)(F)F.O=C(O)C(F)(F)F` (stereo not drawn), -25.41%.
The same measure, in the same setting: for `CN(C)CCN1C(=O)CCC12CCN(C(=O)c1cccnc1)CC2.O=C(O)C(F)(F)F.O=C(O)C(F)(F)F` the value was 75.6%.
